Holding throughout (parameters): species or system human, MV4-11 + K-562 + COLO205 + SK-N-BE2 + OVCAR-8
The subject of one assay is ACVR1B. The settings on record: read-out: apparent Kd; compound concentrations: 100 nM and 1000 nM (sheet 'Samples'), CATDS: 5.4958812802740099E-2; n = 1.
The next assay concerns ACVR2B. As to conditions: read-out: apparent Kd; compound concentrations: 100 nM and 1000 nM (sheet 'Samples'), CATDS: 3.61499985403008E-2; n = 1.
Another assay has as its system BUB1. As to conditions: read-out: apparent Kd; compound concentrations: 100 nM and 1000 nM (sheet 'Samples'), CATDS: 2.9368799543599802E-2; n = 1.
The subject of a further assay is CIT. As to conditions: read-out: apparent Kd; compound concentrations: 100 nM and 1000 nM (sheet 'Samples'), CATDS: 3.19087660473499E-2; n = 1.
A further assay concerns CSNK1D. The settings on record: read-out: apparent Kd; compound concentrations: 100 nM and 1000 nM (sheet 'Samples'), CATDS: 4.1820376814662601E-2; n = 1.
For the next assay, the system named is CSNK1E. As to conditions: read-out: apparent Kd; compound concentrations: 100 nM and 1000 nM (sheet 'Samples'), CATDS: 3.1298508243452101E-2; n = 1.
The test system of a further assay is EPHA1. As to conditions: read-out: apparent Kd; compound concentrations: 100 nM and 1000 nM (sheet 'Samples'), CATDS: 4.4029751359189198E-2; n = 1.
The subject of a further assay is FLT3. As to conditions: read-out: apparent Kd; compound concentrations: 100 nM and 1000 nM (sheet 'Samples'), CATDS: 4.1263088221053297E-2; n = 1.
The test system of a further assay is FRK. As to conditions: read-out: apparent Kd; compound concentrations: 100 nM and 1000 nM (sheet 'Samples'), CATDS: 4.1342549308714401E-2; n = 1.
The subject of the next assay is FYN. The settings on record: read-out: apparent Kd; compound concentrations: 100 nM and 1000 nM (sheet 'Samples'), CATDS: 3.5075113560986498E-2; n = 1.
The test system of the next assay is MAPK14. The settings on record: read-out: apparent Kd; compound concentrations: 100 nM and 1000 nM (sheet 'Samples'), CATDS: 3.4547137011971901E-2; n = 1.
The subject of the next assay is MAPKAPK2. The settings on record: read-out: apparent Kd; compound concentrations: 100 nM and 1000 nM (sheet 'Samples'), CATDS: 3.21088228610018E-2; n = 1.
In the next assay the test system is NLK. As to conditions: read-out: apparent Kd; compound concentrations: 100 nM and 1000 nM (sheet 'Samples'), CATDS: 0.113621067973222; n = 1.
For the next assay, the system named is PKN3. As to conditions: read-out: apparent Kd; compound concentrations: 100 nM and 1000 nM (sheet 'Samples'), CATDS: 8.07286972312308E-2; n = 1.
Another assay deals with PTK6. The settings on record: read-out: apparent Kd; compound concentrations: 100 nM and 1000 nM (sheet 'Samples'), CATDS: 4.3994171841747899E-2; n = 1.
A further assay concerns RET. As to conditions: read-out: apparent Kd; compound concentrations: 100 nM and 1000 nM (sheet 'Samples'), CATDS: 0.126907733860845; n = 1.
A further assay relates to RIPK2. The settings on record: read-out: apparent Kd; compound concentrations: 100 nM and 1000 nM (sheet 'Samples'), CATDS: 0.22838556729877599; n = 1.
The next assay has as its system RIPK3. As to conditions: read-out: apparent Kd; compound concentrations: 100 nM and 1000 nM (sheet 'Samples'), CATDS: 3.6654773493518103E-2; n = 1.
In another assay the test system is SIK3. As to conditions: read-out: apparent Kd; compound concentrations: 100 nM and 1000 nM (sheet 'Samples'), CATDS: 2.9281323909689301E-2; n = 1.
The next assay relates to SLK. As to conditions: read-out: apparent Kd; compound concentrations: 100 nM and 1000 nM (sheet 'Samples'), CATDS: 3.3087406541094599E-2; n = 1.
A further assay deals with TESK2. As to conditions: read-out: apparent Kd; compound concentrations: 100 nM and 1000 nM (sheet 'Samples'), CATDS: 3.8437234907131197E-2; n = 1.
A further assay relates to TGFBR1. As to conditions: read-out: apparent Kd; compound concentrations: 100 nM and 1000 nM (sheet 'Samples'), CATDS: 6.0050656716600502E-2; n = 1.
In the next assay the test system is TGFBR2. The settings on record: read-out: apparent Kd; compound concentrations: 100 nM and 1000 nM (sheet 'Samples'), CATDS: 8.5809969501024E-2; n = 1.

Turning to `Nc1ncnc2c1ncn2-c1cccc(F)c1` [SKF-97560], the potency estimated from few doses with ACVR1B was 352 nM; in the assay with ACVR2B it was 987 nM; in the assay on BUB1, 2060 nM; with CIT, 1490 nM; in the assay with CSNK1D it was 661 nM; in the assay with CSNK1E it was 1600 nM. Also, the potency estimated from few doses in the assay with EPHA1 was 581 nM; in the assay with FLT3, 684 nM; with FRK it was 681 nM; with FYN it was 1080 nM; in the assay on MAPK14, 1140 nM; in the assay with MAPKAPK2, 1450 nM. Moreover, the potency estimated from few doses with NLK is 94.9 nM; in the assay with PKN3, 168 nM; in the assay with PTK6, 582 nM; with RET it was 80 nM; in the assay on RIPK2 it was 34.9 nM; in the assay with RIPK3 it was 948 nM. The potency estimated from few doses in the assay with SIK3 is 2090 nM; in the assay on SLK, 1310 nM; in the assay on TESK2, 828 nM; in the assay with TGFBR1, 293 nM; with TGFBR2, 151 nM.

The record behind these values is publication PMC11062922 (Nature Chemical Biology, 2023).
